Where “and” joins values, the source holds several entries; their conditions need not be identical. Identical values can stand only once. Inconclusive results are not listed. Calls of active or inactive are those of the source. Unless noted, calls come from the whole dose curve; as a rule, active = well fitted curve in the direction sought with a large enough effect; inconclusive = small, poorly fitted or top-dose-only effect, or another doubt; inactive = no such curve, though single readings can be large; an effect the other way counts as inactive or inconclusive.
What was measured:
[1] = target: Arylsulfatase A (Homo sapiens) (UniProt P15289); assay: qHTS screen for enhancers of Arylsulfatase A (ASA1): LOPAC Validation Assay (AID 720538); note: potency is the fitted concentration of half-maximal effect
Outline: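 First, ASA-I179S fibroblasts from an MLD patient adhered for 6 hrs. Next, compounds were added for 48h. Then pNCS substrate (0.5mM final) with lysis buffer reacted 14h at room temperature before NaOH stop and fluorescence measurement.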

[2] = qHTS for compounds that reverse cellular toxicity of Amyloid beta (A-beta) peptide in yeast: LOPAC Validation Assay (AID 720559); details: Potency: rescue of growth toxicity;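 note: plate controls were DMSO for no effect and equimolar ferric chloride plus clioquinol rescue for full effect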
Outline: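 Activity is expressed relative to DMSO and an equimolar ferric chloride/clioquinol mix. Compounds were pinned into medium with A-beta-expressing yeast, grown 48 hr at 30 C, then read by absorbance at 600 nm.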

[3] = qHTS for Activators of Parkin Expression: LOPAC Validation Assay (NLuc Reporter) (AID 720572;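 note: 0% = DMSO and 100% = positive control compound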)
Outline: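 Neuronal cells with a Parkin promoter-driven FLuc/NLuc coincidence reporter were treated 24 h at 37 C in 7-point dose response (LOPAC). NLuc luminescence read after FLuc; signals normalized to DMSO and positive control (100%).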

[4] = qHTS for Activators of Parkin Expression: LOPAC Validation Assay (FLuc Reporter) (AID 720573; note: potency is the fitted concentration of half-maximal effect)
Outline: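 A neuronal cell line harbouring FLuc and NLuc reporters behind the Parkin promoter was exposed to compounds for 24 h. Firefly luciferase signal, measured after 10 min with detection reagent, was scaled to DMSO and positive-control wells.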

[5] = target: T1, Hexokinase-4 (Homo sapiens) + Glucokinase regulatory protein (Homo sapiens) (UniProt P35557+Q14397); assay: qHTS assay for inhibitors of recombinant human GCK-GKRP interaction: Diaphorase-coupled assay (AID 743205)
Outline: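 Inhibitors of the GCK–GKRP complex relieve GKRP suppression of GCK, detected through a G6PDH–diaphorase cascade reducing resazurin. Human GST-GCK and FLAG-GKRP are used at 10 nM with 5 mM glucose and 0.4 mM ATP.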

[6] = target: T1, Hexokinase-4 (Homo sapiens) + Glucokinase regulatory protein (Homo sapiens); assay: qHTS assay for inhibitors of recombinant human GCK-GKRP interaction: ADP-Glo assay (AID 743206);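 note: plate controls were DMSO plus enzyme for no effect and no enzyme for full effect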
Outline: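 GST-GCK and FLAG-GKRP (15 nM each in the dispensed mix, with 2 uM S6P) react with 0.4 mM ATP and 5 mM glucose (final) in Hepes pH 7.6 for 60 min at room temperature. ADP is measured by ADP-Glo luminescence.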

[7] = target: T1, Hexokinase-4 (Homo sapiens) + Glucokinase regulatory protein (Homo sapiens); assay: qHTS assay for inhibitors of recombinant human GCK-GKRP interaction: HTRF assay (AID 743207);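 note: 0% = DMSO with GCK present and -100% = DMSO wells lacking GCK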
Outline: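 Steps: dispense GCK–GKRP complex (5 nM each, GST- and FLAG-tagged) with 2 uM S6P; pin in compounds; add XL665/Eu-cryptate-labelled antibodies; incubate 60 min at room temperature; read time-resolved FRET at 665 and 615 nm.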

[8] = qHTS Assay for Identifying Gametocytocidal Compounds (AID 743244); note: potency is the fitted concentration of half-maximal effect;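 for max response: % is set by controls: 0 for no effect and ±100 for the full control effect; actives lower the fluorescent signal which means gametocytes are killed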; details: P. falciparum 3D7 stage III-V gametocytes, alamarBlue, 72 h; max response: stronger effect = lower value
Outline: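 Viability read-out was resazurin reduction (alamarBlue, 24 h) measured at Ex 525/Em 598 nm. Beforehand, late-stage (III-V) 3D7 P. falciparum gametocytes at 20,000 cells/well were incubated with compound 72 h at 37C under 5% CO2.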

[9] = qHTS assay for small molecule agonists of the antioxidant response element (ARE) signaling pathway measured by Nrf2-dependant transcriptional activity (AID 720636; active = well fitted curve in the direction sought with a large enough effect in the repeat runs; an effect the other way counts as inactive or inconclusive;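 note: HepG2 cells with an ARE-driven luciferase reporter; % of control where 0% means no effect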)
Outline: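 Cells: ARE-luc HepG2 with Nrf2-responsive luciferase. Medium contained 1% dialyzed FBS. Compound exposure lasted 16 hr at 37 C and 5% CO2, followed by ONE-Glo luciferase detection.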

[10] = qHTS assay for small molecule agonists of the antioxidant response element (ARE) signaling pathway measured by Nrf2-dependant transcriptional activity - cell viability counter screen (AID 720653; active = well fitted curve in the direction sought with a large enough effect in the repeat runs; an effect the other way counts as inactive or inconclusive; note: % is set by controls: 0 for no effect and ±100 for the full control effect); details: ARE-bla HepG2 viability, CellTiter-Glo ATP luminescence, 16 h; max response: stronger effect = lower value
Outline: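 ARE-bla HepG2 cells treated with compounds for 16 h at 37C; this counter screen measures viability as intracellular ATP by CellTiter-Glo luminescence after 30 min at room temperature.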

Sequence of Arylsulfatase A (Homo sapiens) (P15289 whole entry, looked up): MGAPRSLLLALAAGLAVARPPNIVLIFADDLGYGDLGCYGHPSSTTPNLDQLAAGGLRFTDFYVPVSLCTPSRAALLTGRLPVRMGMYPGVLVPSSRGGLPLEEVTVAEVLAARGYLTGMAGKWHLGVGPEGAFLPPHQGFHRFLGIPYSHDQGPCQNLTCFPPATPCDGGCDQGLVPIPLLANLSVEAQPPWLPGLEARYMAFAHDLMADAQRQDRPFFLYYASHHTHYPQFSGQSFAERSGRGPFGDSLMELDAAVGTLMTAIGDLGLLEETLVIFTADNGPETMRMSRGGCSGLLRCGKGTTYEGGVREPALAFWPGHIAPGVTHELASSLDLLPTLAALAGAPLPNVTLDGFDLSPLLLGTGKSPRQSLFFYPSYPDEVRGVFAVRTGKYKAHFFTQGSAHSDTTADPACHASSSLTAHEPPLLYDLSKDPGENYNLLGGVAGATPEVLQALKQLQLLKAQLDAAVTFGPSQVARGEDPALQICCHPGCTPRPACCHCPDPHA
T1 sequence (P35557 whole entry, looked up): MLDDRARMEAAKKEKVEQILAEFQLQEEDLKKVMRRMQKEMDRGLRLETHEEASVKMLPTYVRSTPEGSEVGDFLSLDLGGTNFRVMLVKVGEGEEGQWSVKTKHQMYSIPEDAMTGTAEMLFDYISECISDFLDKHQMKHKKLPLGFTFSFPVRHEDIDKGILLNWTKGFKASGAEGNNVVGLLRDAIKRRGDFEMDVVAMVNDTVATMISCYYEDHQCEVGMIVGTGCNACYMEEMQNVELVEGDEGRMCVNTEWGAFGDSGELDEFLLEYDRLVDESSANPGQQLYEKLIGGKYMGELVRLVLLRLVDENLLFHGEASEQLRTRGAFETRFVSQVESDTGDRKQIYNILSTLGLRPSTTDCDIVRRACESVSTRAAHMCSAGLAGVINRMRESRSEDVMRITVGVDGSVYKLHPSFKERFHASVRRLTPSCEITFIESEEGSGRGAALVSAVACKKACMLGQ
T1 sequence (Q14397 whole entry, looked up): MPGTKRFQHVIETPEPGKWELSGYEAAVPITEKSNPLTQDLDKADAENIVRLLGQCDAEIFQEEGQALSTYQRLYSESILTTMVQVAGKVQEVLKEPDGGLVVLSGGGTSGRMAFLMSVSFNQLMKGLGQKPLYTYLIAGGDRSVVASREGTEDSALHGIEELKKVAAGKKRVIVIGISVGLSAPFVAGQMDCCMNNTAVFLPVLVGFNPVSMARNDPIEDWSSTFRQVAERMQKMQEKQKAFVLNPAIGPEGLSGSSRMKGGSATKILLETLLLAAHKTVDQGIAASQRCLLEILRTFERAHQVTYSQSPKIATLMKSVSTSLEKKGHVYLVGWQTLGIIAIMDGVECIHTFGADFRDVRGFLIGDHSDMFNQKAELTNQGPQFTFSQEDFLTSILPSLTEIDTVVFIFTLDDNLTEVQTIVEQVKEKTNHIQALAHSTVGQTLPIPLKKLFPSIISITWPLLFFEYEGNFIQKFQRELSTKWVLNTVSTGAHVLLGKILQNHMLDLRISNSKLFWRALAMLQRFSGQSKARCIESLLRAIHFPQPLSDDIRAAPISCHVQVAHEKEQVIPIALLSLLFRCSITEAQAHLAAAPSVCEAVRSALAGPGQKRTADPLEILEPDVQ

CC(=O)/C=C1\C(=O)N(C)c2ccccc21
inactive: Potency [1] | Potency [2] | Potency [3] | Potency [4] | outcome [5] | Potency [6] | Potency [7] | max response [8] -11.9%

COc1ccc(NC(=O)/C=C/c2ccc(Cl)cc2)cc1
inactive: Potency [1] | Potency [2] | Potency [3] | outcome [5] | Potency [6] | Potency [7] | max response [8] 30.8%
active: Potency [4] 1.03 µM

CCCCCCCCCCCCCCCCCC(=O)OC(CC(=O)O)C[N+](C)(C)C (configuration not stated)
inactive: Potency [1] | Potency [2] | Potency [3] | Potency [4] | outcome [5] | Potency [6] | Potency [7] | max response [8] -2.89%

C[C@@H](NC(=O)/C(C#N)=C/c1ccc(O)c(O)c1)c1ccccc1
inactive: Potency [1] | Potency [2] | Potency [3] | Potency [4] | outcome [5] | Potency [6] | Potency [7] | max response [8] 3.77%

COc1cc2nc(N3CCN(C(=O)OCc4ccccc4)C(C(=O)NC(C)(C)C)C3)nc(N)c2cc1OC (configuration not stated)
inactive: Potency [1] | Potency [2] | Potency [3] | Potency [4] | outcome [5] | Potency [6] | Potency [7]

CCOC(=O)N1CCN(/[N+]([O-])=N/Oc2ccc([N+](=O)[O-])cc2[N+](=O)[O-])CC1
inactive: Potency [1] | Potency [2] | Potency [3] | Potency [4] | outcome [5] | Potency [6] | Potency [7]

CC(C)ON([C@@H](C(=O)NO)C(C)C)S(=O)(=O)c1ccc(-c2ccccc2)cc1
inactive: Potency [1] | Potency [2] | Potency [3] | Potency [4] | outcome [5] | Potency [6] | Potency [7]

CN1CCc2cc(O)c(O)cc2C(c2ccccc2)C1 (configuration not stated)
active: Potency [1] 21.3 µM
inactive: Potency [2] | Potency [3] | Potency [4] | outcome [5] | Potency [6] | Potency [7]

CC(COc1ccc(/C=C/c2ccccc2)cc1)[N+](C)(C)C (configuration not stated)
inactive: Potency [1] | Potency [2] | Potency [3] | Potency [4] | outcome [5] | Potency [6] | Potency [7]

Clc1ccc(N2CCN(Cc3cc4ccccn4n3)CC2)cc1
inactive: Potency [1] | Potency [2] | Potency [3] | Potency [4] | outcome [5] | Potency [6] | Potency [7]

COc1cc2c(CCNC(C)=O)c[nH]c2cc1Cl
inactive: Potency [1] | Potency [2] | Potency [3] | Potency [4] | outcome [5] | Potency [6] | Potency [7] | max response [8] 6.49%

O=[N+]([O-])c1ccc2c(c1)S(=O)(=O)C=C2
active: Potency [8] 1 µM
inactive: Potency [1] | Potency [2] | Potency [3] | Potency [4] | outcome [5] | Potency [6] | Potency [7]

CC(C)NCC(O)COc1cccc2ccccc12 (configuration not stated)
inactive: Potency [1] | Potency [2] | Potency [3] | Potency [4] | Potency [9] | max response [10] -11.2% and -5.42% | outcome [5] | Potency [6]

O=C(O)CCCC[C@@H]1CCSS1
inactive: Potency [1] | Potency [2] | Potency [3] | Potency [4] | outcome [5] | Potency [6] | Potency [7] | max response [8] 7.49%

OC[C@H]1O[C@@H](n2cnc3c(NC4CCCCC4)ncnc32)[C@H](O)[C@@H]1O
inactive: Potency [1] | Potency [2] | Potency [3] | Potency [4] | outcome [5] | Potency [6] | Potency [7] | max response [8] 8.7%

CCN(CC)c1ncnc2c1ncn2[C@@H]1O[C@H](COP(=O)(O)OP(=O)(O)C(Br)(Br)P(=O)(O)O)[C@@H](O)[C@H]1O
inactive: Potency [1] | Potency [2] | Potency [3] | Potency [4] | outcome [5] | Potency [6] | Potency [7] | max response [8] -1.02%

C[N+]1(C)CCC(OC(=O)C(c2ccccc2)c2ccccc2)CC1
inactive: Potency [1] | Potency [2] | Potency [3] | Potency [4] | outcome [5] | Potency [6]

Fc1ccc(C(OCCCc2cnc[nH]2)c2ccc(F)cc2)cc1
inactive: Potency [1] | Potency [2] | Potency [3] | Potency [4] | outcome [5] | Potency [6] | Potency [7]

CCCCC/C=C\CC(O)/C=C/c1cccc(CC(O)CCCCO)n1 (configuration not stated)
inactive: Potency [1] | Potency [2] | Potency [3] | Potency [4] | outcome [5] | Potency [6]

CC(C)(C)c1ccc(S(=O)(=O)/C=C/C#N)cc1
inactive: Potency [1] | Potency [2] | Potency [3] | Potency [4] | outcome [5] | Potency [6]

NS(=O)(=O)C#Cc1ccccc1
inactive: Potency [1] | Potency [2] | Potency [3] | Potency [4] | outcome [5] | Potency [6] | Potency [7]

N=C(N)SCCc1ccc(CCSC(=N)N)cc1
inactive: Potency [1] | Potency [2] | Potency [3] | Potency [4] | outcome [5] | Potency [6] | Potency [7] | max response [8] 24%

O=C(CCCCCN1CCN(c2ccccc2-c2ccccc2)CC1)NC1CCCc2ccccc21 (configuration not stated)
inactive: Potency [1] | Potency [2] | Potency [3] | Potency [4] | outcome [5] | Potency [6] | Potency [7]

O=C1/C(=C/c2ccsc2)CC/C1=C\c1cccs1
active: Potency [4] 18.4 µM
inactive: Potency [1] | Potency [2] | Potency [3] | outcome [5] | Potency [6] | Potency [7] | max response [8] 30.3%

Reference: PubChem BioAssay (NCATS)
